# From PubChem BioAssay AID894 (National Center for Advancing Translational Sciences (NCATS), 2007)
# Among all 150,000 compounds or so, about 6,500 (4.3%) were called active. About 12% were inconclusive and are not listed. Only a selection was taken, and actives are over-represented in it overall. Unmarked numbers belong to inactive results. Calls follow the shape of the dose curve; as a rule, active = well fitted inhibition curve with a large enough effect (not every such curve was filed as active); inconclusive = small, poorly fitted or top-dose-only effect, or another doubt; inactive = no such curve, though single readings can be large or run the other way.
# Molecular target: 15-hydroxyprostaglandin dehydrogenase [NAD(+)] (Homo sapiens) (UniProt P15428)
# Assay: qHTS Assay for Inhibitors of HPGD (15-Hydroxyprostaglandin Dehydrogenase)
# Details: purified HPGD, NADH fluorescence kinetic, PGE2 substrate; activity change, negative = inhibition: active compounds read low
# Outline: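 20 nM HPGD preincubated 15 min at room temperature with compound in 50 mM Tris-HCl pH 8, 0.01% Tween 20. Started with 1 mM NAD+ and 30 uM prostaglandin E2; NADH fluorescence (360/450 nm) read 5 times over 30-s intervals, last minus first.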
# % is scaled to controls: 0 for no effect and ±100 for the full control effect; potency is read from the fitted curve at half-maximal effect.
# Chain of 15-hydroxyprostaglandin dehydrogenase [NAD(+)] (Homo sapiens) (P15428 whole entry, looked up): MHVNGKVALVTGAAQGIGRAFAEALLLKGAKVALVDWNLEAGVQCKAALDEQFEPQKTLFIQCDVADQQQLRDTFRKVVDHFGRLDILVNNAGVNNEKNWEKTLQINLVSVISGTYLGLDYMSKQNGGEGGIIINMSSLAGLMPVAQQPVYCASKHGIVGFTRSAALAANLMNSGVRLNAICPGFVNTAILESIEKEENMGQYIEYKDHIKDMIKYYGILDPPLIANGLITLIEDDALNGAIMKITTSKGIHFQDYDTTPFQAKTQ
SMILES,"activity change, negative = inhibition [%]",Potency
COc1ccc(C(=O)n2nc(-c3ccc(Cl)cc3)nc2N)cc1OC,-16.8,
COc1ccccc1CNC(=O)c1ccc(SC)cc1OC,,22.4 µM (active)
CCC(C)NCCOCCOc1ccc(Br)cc1C (stereo not given),-6.54,
O=C(NCCCO)/C(=C\C=C\c1ccccc1)NC(=O)c1ccccc1Cl,-15.4,
COc1cc(/C=C/C(=O)N2c3ccccc3Sc3ccc(C(F)(F)F)cc32)cc(OC)c1OC,-14.1,
CC/C=C\C/C=C\C/C=C\C/C=C\C/C=C\C/C=C\CCC(=O)NC(C)C(=O)O (stereo not given),-6.96,
O=C(Nc1cc(=O)[nH]c2ncnn12)c1ccccc1Cl,,22.4 µM (active)
Cc1[nH]n(-c2cccc(Cl)c2)c(=O)c1/C=N/n1c(C)nc2ccccc2c1=O,-20.7,
Cc1cc(Cl)ccc1NC(=S)N1CCC(C(N)=O)(N2CCCCC2)CC1,-9.28,
C=C(C(C)=O)C(O)c1cccs1 (stereo not given),-6.13,
O=C(CSc1n[nH]c(-c2cccnc2)n1)Nc1ccnc2ccccc12,,15.8 µM (active)
Cn1c(-c2ccc(F)cc2)cnc1SCC(=O)NCc1ccco1,,31.6 µM (active)
Cc1cc(C(=O)N/N=C/c2ccc(O)c([N+](=O)[O-])c2)c(C)n1-c1ccc(F)cc1,-20.1,
Cc1ccc(S(=O)(=O)N(CC(=O)N2CCc3ccccc3C2)c2cccc(Cl)c2)cc1,-8.94,
CC(=O)Nc1ccc(/C(C)=N/NC(=O)CN(c2ccccc2Br)S(C)(=O)=O)cc1,-3.71,
Cc1cc(C)cc(OCC(=O)NNC(=O)CCN2C(=O)c3ccccc3C2=O)c1,-12.4,
CC(=O)N/C(=C/c1ccc(OC(F)F)cc1)C(=O)O,-3.55,
Cc1nn(CC(=O)Nc2nc3ccccc3s2)c(C)c1[N+](=O)[O-],-4.84,
CC(C)NC(=O)CSc1ccccc1C(=O)NCc1ccc2c(c1)OCO2,-1.41,
Cc1nc(CC(=O)NNS(=O)(=O)c2ccc(F)c(Cl)c2)cs1,-9.95,
Cc1ccc(C(=O)CNc2ccc(F)cc2)cc1,-25.3,
O=C(c1cc(-c2ccccc2O)on1)N1CCCC1,-29.8,
CC(C)=C(NC(=O)c1ccccc1)C(=O)N/N=C(\C)c1ccccc1O,-7.72,
C(=N/Nc1cc(N2CCOCC2)nc(N2CCOCC2)n1)/c1ccccc1,-6.61,

SMILES,"activity change, negative = inhibition [%]",Potency
O=C(O)c1cc(Cl)c(Cl)cc1C(=O)Nc1cccc2ncccc12,-16.7,
O=C(COC(=O)c1c2c(nc3ccccc13)/C(=C\c1cccs1)CCC2)Nc1ccccc1Cl,-25.4,
CC(OC(=O)c1ccccc1N1C(=O)C2C3CCC(C3)C2C1=O)C(=O)c1ccccc1 (stereo not given),-11.4,
COc1ccc([N+](=O)[O-])cc1NC(=O)C(C)OC(=O)C1c2ccccc2Oc2ccccc21 (stereo not given),-5.7,
CCOC(=O)c1sc(=S)n(-c2cccc(OC)c2)c1N,,28.2 µM (active)
Cc1scc(C(=O)NNC(=S)NCC(C)C)c1C,-5.27,
CCCCC/C=C\C/C=C\CCCCCCCCCC(=O)NCC(=O)O,-8.47,
Cc1c(NC(=S)Nc2ccccc2)c(=O)n(-c2ccccc2)n1C,-3.36,
C/C=C(\C)C(=O)O[C@H]1CC(C)=C2C(=O)C=C(C)C2[C@@H]2OC(=O)[C@@](C)(OC(=O)C=C(C)C)C21 (stereo not given in full),-7.62,
COc1ccc(C(C(=O)NC2CCCCC2)N(C(=O)CCl)c2ccccc2Cl)cc1 (stereo not given),-4.95,
Cc1ccc(SCC(=O)Nc2ncc(C)s2)cc1,-20.4,
CCCc1cc(=O)[nH]c(SCc2ccc(C#N)cc2)n1,,15.8 µM (active)
Cc1nn(-c2ccccc2)c(Cl)c1C(=O)Nc1ccccc1,,14.1 µM (active)
CCn1c(=O)cc(SCC(=O)NCCC2=CCCCC2)c2ccccc21,,7.08 µM (active)
O=C(CN1C(=O)c2ccccc2S1(=O)=O)N1CCc2ccccc21,-12.2,
CCOc1ccc(-n2c(N)c(C(=O)NCC3CCCO3)sc2=S)cc1 (stereo not given),,8.91 µM (active)
CN(Cc1ccccc1)C(=O)CCc1ccccc1,-14.5,
O=C(Nc1ccn(Cc2ccccc2)n1)c1n[nH]c([N+](=O)[O-])c1Cl,,28.2 µM (active)
CCCNC(=O)c1ccc(Cl)c(Cl)c1,-21.6,
CCOc1ccc(N2C(=O)CC(N(O)c3ccccc3)C2=O)cc1 (stereo not given),-7.04,
CC1CCc2sc(C(=O)N/N=C/C3CCCCC3)cc2C1 (stereo not given),-7.97,
O=C(COC(=O)Cc1ccc(F)cc1)Nc1cc(S(=O)(=O)N2CCOCC2)ccc1N1CCCC1,-3.83,
O=C(c1cc(-c2cccc(O)c2)on1)N1CCc2ccccc2C1,,25.1 µM (active)
CCCC(C)C(=O)OCC(=O)Nc1c(Br)cc(C)cc1Br (stereo not given),-2.73,

SMILES,"activity change, negative = inhibition [%]",Potency
C/C(=N/NC(=O)c1ccc(Br)o1)c1ccc(C)o1,-27.2,
COc1cccc(NC(=S)NCc2ccco2)c1,,11.2 µM (active)
O=C(CN1C2=NCCN2c2ccccc21)c1cccs1,-3.36,
COC(=O)C1=C(C(=O)OC)[C@@H]2N(C)c3ccccc3[C@@]23C[C@@H](C(=O)OC)N(S(=O)(=O)c2ccc(Br)cc2)C3=N1,0.758,
COCCn1c(=NC(=O)c2ccccc2[N+](=O)[O-])sc2cc(S(C)(=O)=O)ccc21,-11.2,
CC/C=C\C/C=C\C/C=C\C/C=C\C/C=C\C/C=C\CCC(=O)NCCc1ccc(O)c(O)c1,-14.7,
CCNc1nc(-c2cc3ccccc3o2)cs1,-4.63,
Cc1ccccc1Cn1nc(C)c(NC(=O)C(F)(F)F)c1C,0.212,
COC(=O)c1ccc(C(=O)OC)c(NC(=S)N2CCN(c3ccc(F)cc3)CC2)c1,-14.5,
Cc1ccc(C(c2nnnn2CS(=O)(=O)c2ccc(C)cc2)N2CCC(C(N)=O)CC2)cc1 (stereo not given),-7.21,
O=C(CCN1C(=O)c2ccccc2C1=O)C1=NN[C@@H]2C(=O)N(c3ccc(F)cc3)C(=O)[C@H]12,-16.3,
CCCC(=O)n1nc(-c2ccccc2)nc1N,-7.53,
CCCCn1c(O)c(N=NC(=O)Cn2c(C(F)(F)F)nc3ccccc32)c2ccccc21,-5.51,
Cc1ccc(OCCCC(=O)N2CCOCC2)c(C)c1,,20 µM (active)
CC(C)CNC(=O)CC(NCC(C)C)C(=O)O (stereo not given),-6.89,
CCOC(=O)CSc1nnc(-c2ccncc2)o1,-12.2,
Cc1cc2oc(C(=O)Nc3c(C)n(C)n(-c4ccccc4)c3=O)c(C)c2cc1Cl,-3.54,
CCS(=O)(=O)n1nc(-c2ccc(OC)cc2)nc1SC,-4.54,
CNC(=O)c1csc(-c2ccccc2)n1,-8.99,
Clc1ccccc1-c1cc(COc2ccc3ccccc3c2)no1,-25.6,
N#Cc1c(NC(=O)c2ccc(N3CCOCC3)c([N+](=O)[O-])c2)sc2c1CCCC2,-10.9,
Cc1sc2nc(SCC(N)=O)n(C)c(=O)c2c1C,-0.652,
CCOC(=O)c1cc2n(c1C)-c1ccccc1C2=O,-17.5,
O=C(CSc1nnc(Nc2ccccc2)s1)Nc1cccnc1Cl,-3.17,

SMILES,"activity change, negative = inhibition [%]",Potency
O=C(Nc1cn(-c2ccccc2)nc1-c1ccccc1)c1ccccc1,-2.03,
COC(=O)Cc1ccc(NC(=S)NCc2ccc(Cl)cc2)cc1,-8.96,
Cc1[nH]n(-c2cccc(Cl)c2)c(=O)c1-c1ccc(Cl)cc1,-13,
C=CCNC(=S)NNC(=O)c1ccc(Br)o1,-14.9,
Cc1cccc(C(=O)N2CCCN(C(=O)c3cccc(C)c3)CC2)c1,4.89,
Cn1c(=O)c2c(nc(Br)n2CCSc2nc3ccccc3o2)n(C)c1=O,,31.6 µM (active)
Cc1cccc(-n2c(N)cc(=O)nc2SC(C)C(=O)NC2CCCCC2)c1 (stereo not given),-19.7,
Cc1ccc(-n2c(SCC(=O)Nc3ncc(Cl)cc3Cl)nc3ccccc32)cc1,-16.1,
CC(C)c1ccc(Nc2nnc(SCC(=O)c3nnc(-c4ccccc4)o3)s2)cc1,,31.6 µM (active)
CC(C)Cc1cc(C(=O)Nc2cc(Br)ccc2O)no1,,25.1 µM (active)
O=C(Nc1ccccc1C(=O)NCCCn1ccnc1)c1ccc(Cl)cc1Cl,-7.71,
O=C(CSCC(=O)Nc1cccc([N+](=O)[O-])c1)Nc1ccccc1,-9.37,
Cc1cnc(NC(=O)CSc2nnc(C)s2)s1,-0.21,
CCOC(=O)c1sc(=S)n2c1[nH]c(=O)c1ccc(C(=O)OC)cc12,,8.91 µM (active)
CCN1C(=O)/C(=C\N2CCN(c3ccccc3)CC2)SC1=S,-18.6,
Cn1c(CNC(=O)c2ccccc2F)nnc1SCc1ccc(F)cc1,-8.88,
CN(C)C(CNC(=O)CCCOc1ccccc1)c1ccco1 (stereo not given),-16.9,
O=C(NC(=S)Nc1cc(C(F)(F)F)ccc1N1CCOCC1)c1ccc(-c2cccc(Cl)c2)o1,-5.6,
O=C(Nc1cccc2ncccc12)C(Cl)(Cl)Cl,-18.4,
CC(=O)Nc1ccc(S(=O)(=O)Nc2nc3n(n2)C(c2ccccc2)CC(=O)N3)cc1 (stereo not given),-6.58,
COc1ccc(Cn2nnc3c(=O)[nH]c(C4CCN(C(=O)c5ccccc5Cl)CC4)nc32)cc1,,7.94 µM (active)
CCOCC(=O)Nc1cc(OC)c(Cl)cc1OC,-3.42,
O=C(N/N=C/c1c(Cl)[nH]c2ccccc12)c1sc2ccccc2c1Cl,-16.9,
